Assay outcomes as filed in PubChem.
Shown are actives, neighbours in structure and some others; about 21% of the full set was active somewhere.
SARS PLP yeast: inhibitors of SARS-CoV papain-like protease in yeast; S. cerevisiae expressing SARS-CoV PLpro, growth rescue; Potency, µM (series often up to 32.9 µM), inactives show at the top dose activity, positive = growth rescue, hits mostly activators; 330,000 compounds, 0.19% hits; AID 485353; also: potency is read from the fitted curve at half-maximal effect; 0% is about no effect; nearly all actives have a fitted effect of over 55% in size
Pf growth 96h: P. falciparum growth inhibition at 96 hour, primary screen for plastid delayed-death inhibitors; P. falciparum luciferase reporter growth, 96 h; Potency, µM (doses to about 28.7 µM), inactives show top-dose activity change, negative = inhibition, usual class: inhibitors; 320,000 compounds, 6.9% hits; AID 504834; active = well fitted inhibition curve with a large enough effect; inconclusive = small, poorly fitted or top-dose-only effect, or another doubt; inactive = no such curve, though single readings can be large or run the other way; also: potency is read from the fitted curve at half-maximal effect; % is scaled to controls: 0 for no effect and ±100 for the full control effect
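Readout is luminescence from an integrated firefly luciferase in P. falciparum. Red cells, 2% hematocrit and 0.05% parasitemia final, were cultured with compound through two parasite generations (96 hours) at 37 C, 5% CO2.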
Shiga toxin inh: inhibitors of Shiga toxin in Vero cells. Vero cells, Shiga toxin protein synthesis inhibition reporter. inhibition, % at 38.7 µM. 290,000 compounds, 9.2% hits; in the data active = inhibition mostly above about 28%, no sharp cut-off; inactive = mostly below about 43%; also: 0% is about no effect
Pf growth 48h: inhibits P. falciparum growth in the first generation, 48 h; P. falciparum luciferase growth in erythrocytes, 48 h; Potency, µM (titrated, usually from 28.7 µM), for inactives: at the highest dose activity change, negative = inhibition, most hits filed as inhibitors; 310,000 compounds, 5.9% hits; AID 504832; active = well fitted inhibition curve with a large enough effect; inconclusive = small, poorly fitted or top-dose-only effect, or another doubt; inactive = no such curve, though single readings can be large or run the other way; also: potency is read from the fitted curve at half-maximal effect; % is scaled to controls: 0 for no effect and ±100 for the full control effect
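Luciferase-expressing P. falciparum in infected erythrocytes (2% hematocrit, 0.1% parasitemia final) in RPMI 1640/0.5% Albumax were exposed to compound for 48 hours at 37 C, 5% CO2; growth read as luminescence.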
CHX counter: affects cycloheximide protein synthesis inhibition readout, counter-screen | cell reporter, cycloheximide protein synthesis inhibition counterscreen | max response, % | 300,000 compounds, 12% hits | AID 2314; in the data active = max response mostly above about 13%, no sharp cut-off; inactive = mostly below about 14%; also: read at 38.3 µM for the half of the compounds with a filed dose; 0% is about no effect
NS1 function inh: inhibitors of influenza NS1 protein function | Potency, µM (top dose mostly 46.1 µM), without a hit: top-dose activity, positive = more growth | 270,000 compounds, 0.4% hits; also: potency is read from the fitted curve at half-maximal effect; actives are rising curves; nearly all actives have a fitted effect of over 50% in size
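A cell-based growth assay was used: compounds that relieve NS1-induced slow growth of budding yeast raise OD600. Assay medium was yeast nitrogen base with ammonium sulphate and -URA supplement, pH 6.0, with 2% galactose.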
The depositor's hits bear a star; u = inconclusive; x = no result shown; + = active, no number; [ ] = another dose, or the depositor's remark. Unless noted, calls follow the shape of the full dose curve.

SMILES | SARS PLP yeast | Pf growth 96h | Shiga toxin inh | Pf growth 48h | CHX counter | NS1 function inh
Nc1nc(CSc2nnc(-c3cccc(F)c3)n2-c2ccccc2)nc(N2CCOCC2)n1 | -16% | -18% | -9 | 9% | 6 | 12%
Cc1ccccc1OCc1nc2ccccc2c(=O)n1/N=C/c1cccc([N+](=O)[O-])c1 | 10% | 99% | + | 80% | 23* | 5%
COc1cc(/C=N/NC(=S)Nc2cccc(Cl)c2C)ccc1OCC(=O)N1CC(C)OC(C)C1 (stereo not drawn) | -8% | u | -2 | 9.3µM* | 4 | u
CC(=O)c1c(C)[nH]c(C(=O)Nc2cccnc2)c1C | -3% | x | -24 | -29% | 2 | 6%
CCOc1ccccc1N1CCN(Cc2cccc(OC)c2OC)CC1 | 15% | -28% | 7 | -1% | 0 | 3%
CCN(CC)S(=O)(=O)c1cccc(-c2nc3n(n2)Cc2ccccc2-3)c1 | 2% | 11% | 26 | 25% | 15 | -19%
O=C(COC(=O)/C=C/c1ccc(F)cc1)NC1CCS(=O)(=O)C1 (stereo not drawn) | 0% | 7% | x | u | x | x
Cc1ccc2c(c1)COc1c3ccc(C(=O)NCC4CC4)cc3nn1-2 | -1% | 30% | 54* | 27% | 30* | -45%
Cc1ccc(-n2cc(CNCCCn3ccnc3C)c(-c3ccc(F)cc3)n2)cc1 | 1% | 23% | 4 | 2.3µM* | 2 | 0%
O=C(NCc1csc(-c2cccs2)n1)C1CCCCC1 | 0% | 70% | 76* | 45% | 29* | -9%
Cc1ccc(C(=O)/C=C/Nc2cccc(O)c2)cc1 | -21% | 1% | -4 | 175% | 9.7* | -12%[9.22 µM]
Cc1ccc(-c2cc(C(=O)Nc3c(C#N)cnn3C)no2)cc1 | -5% | x | 56* | 20% | 14* | -6%
O=C(N/N=C/c1ccc2c(c1)OCO2)c1cccs1 | -26% | 123% | 68* | 202% | 56* | -24%
CCCCCN=Cc1c(C)[nH]n(-c2nc3ccccc3s2)c1=O | -22% | 1% | 9 | -42% | 16* | -82%
COc1cc2c3nnc(-c4ccc(F)cc4)c-3cn(Cc3cccc(F)c3)c2cc1OC | 3% | 1µM* | -34 | 0.59µM* | 3 | x
COc1cccc(CNc2ccc(F)c(Cl)c2)c1O | 6% | -2% | -7 | u | -3 | -93%
COC(=O)C/C(O)=C(/N=Nc1cccc(C(F)(F)F)c1)C(=O)OC | 0% | 47% | -15 | 28% | 1 | -1%
CCC(C(=O)N1CCC(N2CCCCC2)CC1)n1nc(C)c2sc3ccccc3c2c1=O (stereo not drawn) | -1% | 29% | -4 | u | -8 | 2%
O=C(CSC(=S)N1CCOCC1)Nc1ncc2c(n1)CC(c1ccco1)CC2=O (stereo not drawn) | 2% | 12% | -8 | 13% | -1 | 4%
CC(C1CC2CCC1C2)N1CC(O)=C(c2nc3ccccc3[nH]2)C1=N (stereo not drawn) | 1% | 3.3µM* | 12 | u | 17 | -6%
COc1ccccc1N1CCN(CC(=O)c2ccc(F)cc2)CC1 | 4% | 4% | 6 | 6% | 2 | -12%
Cc1cc(C)nc(Nc2n[nH]c(COc3ccccc3)n2)n1 | -6% | -2% | 13 | 28% | 2 | -5%
Cc1c(C(=O)O)cccc1-c1ccc(/C=N/Nc2ccc(Br)cc2)o1 | -87% | 204% | 140* | 159% | 106* | 1%
CCOC(=O)C1=C(COC(=O)CCNS(=O)(=O)c2ccc(C)c(C)c2)NC(=O)NC1C (stereo not drawn) | 3% | -26% | x | u | x | x
Cc1ccnn1Cc1cc(C(=O)O)c2ccccc2n1 | -1% | 48% | -8 | 2% | -2 | x
SMILES | SARS PLP yeast | Pf growth 96h | Shiga toxin inh | Pf growth 48h | CHX counter | NS1 function inh
CC(C)(C)C(=O)N1CCn2c1nc1ccccc12 | 0% | 2.6µM* | 23 | 7% | 9 | -1%
Cc1sc2nc(SCC(=O)C(C)(C)C)n(Cc3ccco3)c(=O)c2c1C | 7% | 10µM* | -6 | 3.7µM* | 1 | 0%
COc1ccc2c(c1)CCN=C2Cc1ccc(OC)c(OC)c1 | 9% | 13µM* | -3 | u | -3 | 7%
Cn1nc(C(=O)Nc2cccc(C(=O)NC3CC3)c2)c2ccccc2c1=O | 0% | 16% | x | -4% | x | x
Cc1cc(=O)[nH]c(S/C=C/c2ccccc2)n1 | -12% | 2% | 58* | 56% | 28* | -38%
O=[N+]([O-])c1cccc(Nc2nc(Cl)nc(Cl)n2)c1 | 1% | 12µM* | -6 | 49% | 3 | x
